Results filed as inconclusive are left out. Some structures have more than one record in an assay (separate samples or runs), and their calls can disagree. Calls of active or inactive are those of the source. How the source made its calls: active means hit-call score of the fitted dose curve at least 0.9, where 1 is the maximum; inconclusive means response in the unintended direction; inactive means score below 0.9.

As a reminder, the AC50 is the midpoint of the concentration-response curve, whichever way the signal moves.

Sequence of Oxysterols receptor LXR-alpha (Homo sapiens) (Q13133 whole entry, looked up): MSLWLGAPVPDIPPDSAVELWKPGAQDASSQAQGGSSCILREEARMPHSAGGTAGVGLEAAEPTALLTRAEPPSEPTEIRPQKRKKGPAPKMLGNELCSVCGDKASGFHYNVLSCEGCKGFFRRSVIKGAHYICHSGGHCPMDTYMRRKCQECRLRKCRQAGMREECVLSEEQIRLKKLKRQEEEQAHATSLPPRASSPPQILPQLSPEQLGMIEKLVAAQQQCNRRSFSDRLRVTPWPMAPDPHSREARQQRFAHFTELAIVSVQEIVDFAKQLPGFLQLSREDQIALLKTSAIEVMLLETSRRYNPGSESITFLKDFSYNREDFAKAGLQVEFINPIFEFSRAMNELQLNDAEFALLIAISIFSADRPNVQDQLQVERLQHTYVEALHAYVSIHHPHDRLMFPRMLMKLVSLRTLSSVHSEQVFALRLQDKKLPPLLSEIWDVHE

The target of this experiment is Oxysterols receptor LXR-alpha (Homo sapiens) (UniProt Q13133). In words: ATG_LXRa_TRANS: Attagene TRANS-FACTORIAL HepG2 Assay for human Liver X Receptor alpha (LXRa) (AID 2282980). Conditions: HepG2 Attagene TRANS reporter, LXRa transactivation. As for the experimental part:
ATG_TRANS is a cell-based, multiplexed-readout assay that uses HepG2, a human liver cell line, with measurements taken at 24 hours after chemical dosing in a 24-well plate.ATG_LXRa_TRANS is one of 30 assay component(s) measured or calculated from the ATG_TRANS assay. It is designed to make measurements of mRNA induction, a form of inducible reporter, as detected with fluorescence intensity signals by Reverse transcription polymerase chain reaction (RT-PCR) and Capillary electrophoresis technology.Data from the assay component ATG_LXRa_TRANS was analyzed into 1 assay endpoint. This assay endpoint, ATG_LXRa_TRANS, was analyzed in the positive analysis fitting direction relative to DMSO as the negative control and baseline of activity. Using a type of inducible reporter, measures of mRNA for gain-of-signal activity can be used to understand the reporter gene at the transcription factor-level as they relate to the gene NR1H3. Furthermore, this assay endpoint can be referred to as a primary readout, because this assay has produced multiple assay endpoints where this one serves a reporter gene function. To generalize the intended target to other relatable targets, this assay endpoint is annotated to the nuclear receptor intended target family, where the subfamily is non-steroidal.
Human liver HepG2 cells are transiently transfected with multiple reporter transcription units (MRTUs) in 6-well plates using FuGene 6 reagent (Roche; 3 ml FuGene/1 mg DNA). The MRTU constructs are regulated by a cis-regulating element (promoter). […] A major difference between the CIS and TRANS system is that in CIS activities of endogenous TFs are measured, whereas the TRANS assay evaluates changes in activities of exogenous, chimeric NR-Gal4 proteins. […] At the end of 24 hour incubation, total RNA was isolated using TriZol reagent (Invitrogen). The isolated RNA is then reverse-transcribed using oligo(dT) primer and Mo-MLV reverse transcriptase (Invitrogen) with DNAse I (Ambion) treatment for 30 min. The one-tenth of the produced cDNA was amplified by PCR using Taq DNA polymerase (Invitrogen) and two reporter sequence-specific primers. The PCR products were fluorescently labeled by primer extension with 6-arboxyfluorescein (6-FAM) 5'-labeled reporter sequence-specific primer (2 min at 95 C, 20 s at 68 C and 10 min at 72 C) and these products were digested with 5U of HpaI (New England Biolabs) for 2h at 37 C. The fragments were purified using Qiaquick PCR columns (Qiagen), analyzed on an ABI 3130xL genetic analyzer (Applied Biosystems) with peak positions identified by using a set of X-rhodamine (ROX)-labeled MapMarker1000 molecular weight standards (BioVentures). The raw capillary electrophoresis data was processed using Attagraph software (Attagene).
For `c1ccc2[nH]c(-c3cscn3)nc2c1`, the half-maximal activity concentration (AC50) is 27.2 µM (active).

With `CC(C)CCCCCCc1ccc(O)cc1`, the AC50 was 11.1 µM (active) and the molecule was called inactive.

As to `O=C(O)c1ccccc1`, the call was inactive.

As to `S=C(S)NCCNC(=S)S.[Mn+2].[S-]C([S-])=NCCN=C([S-])[S-].[Zn+2]`, the molecule was called inactive.

Turning to `COC(=O)c1ccccc1C(=O)O`, the molecule was called inactive.

Consider `c1ccc(Nc2ccccc2)cc1`, for which the molecule was classed as inactive.

For `O=C(c1ccccc1)C1CCCCC1`, the result was inactive.

Consider `CC(=O)[C@H]1CC[C@H]2[C@@H]3CCC4=CC(=O)CC[C@]4(C)[C@H]3CC[C@]12C`, for which the outcome was inactive.

Take `CCCN(CCC)C(=O)SCC`: the molecule was called inactive.

As to `CCN(CC)C(=O)c1cccc(C)c1`, the result was inactive.

With `CCC(C)OC(=O)N1CCCCC1CCO` (stereo not given), the molecule was classed as inactive.

With `CC(C)(c1ccc(O)cc1)c1ccc(O)cc1`, the molecule was called inactive.

Take `CCCOC(=O)NCCCN(C)C`: the result was inactive.

On to `Cc1nn(C)c(Oc2ccccc2)c1C=NOCc1ccc(C(=O)OC(C)(C)C)cc1`, for which the half-maximal activity concentration (AC50) was 1.31 µM (active).

With `COC(=O)CSc1cc(N=c2sc(=O)n3n2CCCC3)c(F)cc1Cl`, the outcome was inactive.

On to `CC1(C)C(C=C(Cl)Cl)C1C(=O)OCc1cccc(Oc2ccccc2)c1` (stereo not given), for which the outcome was inactive.

As to `N[C@@H](Cc1cc(I)c(Oc2ccc(O)c(I)c2)c(I)c1)C(=O)O`, the molecule was classed as inactive.

As to `CCOC(=O)C(C)Oc1ccc(Oc2nc3ccc(Cl)cc3o2)cc1` (stereo not given), the molecule was classed as inactive.

`COCCO`: the molecule was called inactive.

On to `C[C@]12CC[C@@H]3c4ccc(O)cc4C[C@@H](CCCCCCCCCS(=O)CCCC(F)(F)C(F)(F)F)[C@H]3[C@@H]1CC[C@@H]2O` (stereo not given in full), for which the call was inactive.

Turning to `S=C([S-])NCCNC(=S)[S-].[Mn+2]`, the molecule was classed as inactive.

`CCOC(=O)[C@H](C)Oc1ccc(Oc2nc3ccc(Cl)cc3o2)cc1`: the call was inactive.

With `CC(C)(C)[C@@H](O)[C@@H](Cc1ccc(Cl)cc1)n1cncn1`, the call was inactive.

In the case of `CCCN(CCC)c1c([N+](=O)[O-])cc(C(F)(F)F)c(N)c1[N+](=O)[O-]`, the molecule was classed as inactive.

In the case of `CN(C)C(=O)Nc1ccc(Cl)c(Cl)c1`, the result was inactive.

With `CCCCC(CC)CN1C(=O)C2C3C=CC(C3)C2C1=O` (stereo not given), the molecule was called inactive.

Regarding `Oc1ccc(C(c2ccc(O)cc2)C(Cl)(Cl)Cl)cc1`, the molecule was called inactive.

As for `CCOC(=O)COc1cc(-n2ncc(C(F)(F)F)c(C)c2=O)c(F)cc1Cl`, the outcome was inactive.

Take `CCNc1nc(N)nc(Cl)n1`: the result was inactive.

With `C[C@]12C[C@H](O)[C@H]3[C@@H](CCC4=CC(=O)CC[C@@]43C)[C@@H]1CC[C@@H]2C(=O)CO`, the outcome was inactive.

For the molecule `CCC(O)=C1C(=O)CC(C(=O)O)CC1=O` (stereo not given), the result was inactive.

Turning to `CCCCOC(=O)[C@@H](C)Oc1ccc(Oc2ccc(C(F)(F)F)cn2)cc1`, the outcome was inactive.

As to `CCCCOC(=O)C(C)Oc1ccc(Oc2ccc(C(F)(F)F)cn2)cc1` (stereo not given), the result was inactive.

Turning to `C#CCOC(=O)[C@@H](C)Oc1ccc(Oc2ncc(Cl)cc2F)cc1`, the result was inactive.

Regarding `CC(=O)S[C@@H]1CC2=CC(=O)CC[C@]2(C)[C@H]2CC[C@@]3(C)[C@@H](CC[C@@]34CCC(=O)O4)[C@H]12`, the molecule was called inactive.

Take `CCCOC(=O)c1ccc(C(=O)OCCC)nc1`: the molecule was called inactive.

For `CCCCCOC(=O)COc1cc(N2C(=O)C3=C(CCCC3)C2=O)c(F)cc1Cl`, the result was inactive.

Consider `COC(=O)c1ccc(CNS(C)(=O)=O)cc1S(=O)(=O)NC(=O)Nc1nc(OC)cc(OC)n1`, for which the result was inactive.

For `C#C[C@]1(O)CC[C@H]2[C@@H]3CCC4=CC(=O)CC[C@@H]4[C@H]3CC[C@@]21CC`, the call was inactive.

The values above are taken from PubChem BioAssay (EPA / NIEHS).
